Results taken from PubChem BioAssay (EPA / NIEHS).
Calls of active or inactive are those of the source. Rule for the calls: active = hit-call score of the fitted dose curve at least 0.9, where 1 is the maximum; inactive = score below 0.9.

Assays:
Conditions in all cases: mRNA level, 48 h; actives raise or lower the signal
[1] = read-out: Lipase C (LIPC), LIPC (gene 3990); assay: LTEA_HepaRG_LIPC: Life Technologies and Expression Analysis (LTEA) Assay for Lipase C (LIPC) using HepaRG (AID 2283514)
Outline: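 Read-out is LIPC transcript level by TaqMan qRT-PCR, normalized to three housekeeping genes, after 48 h chemical treatment of human HepaRG liver cells. Curves span eight concentrations topping at 100 uM; activity in either direction scored relative to 0.5% DMSO.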

[2] = read-out: Lipoprotein lipase (LPL), LPL (gene 4023); assay: LTEA_HepaRG_LPL: Life Technologies and Expression Analysis (LTEA) Assay for Lipoprotein lipase (LPL) using HepaRG (AID 2283515)
Outline: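 Read-out is LPL transcript level by qRT-PCR, normalized to three housekeeping genes and fitted bidirectionally against the DMSO control. Human HepaRG cells received chemicals for 48 h at up to 100 uM.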

[3] = read-out: MicroRNA 122 (MIR122), gene 406906; assay: LTEA_HepaRG_MIR122: Life Technologies and Expression Analysis (LTEA) Assay for MicroRNA 122 (MIR122) using HepaRG (AID 2283516); note: the transcript read is the microRNA miR-122
Outline: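 HepaRG, 48 h exposure, 8-pt half-log from 100 uM, 0.5% DMSO; TaqMan qRT-PCR; bidirectional fit vs DMSO.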

[4] = read-out: matrix metalloproteinase-10 (MMP10), MMP10 (gene 4319); assay: LTEA_HepaRG_MMP10: Life Technologies and Expression Analysis (LTEA) Assay for matrix metalloproteinase-10 (MMP10) using HepaRG (AID 2283517)
Outline: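 Gain or loss of MMP10 mRNA is fitted relative to the 0.5% DMSO vehicle. The human hepatic line HepaRG receives a 48-hour serum-free exposure, in duplicate, with a maximum concentration of 100 uM.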

MYC, MYC (gene 4609) = assay: LTEA_HepaRG_MYC: Life Technologies and Expression Analysis (LTEA) Assay for MYC using HepaRG (AID 2283518)
Outline: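 Differentiated HepaRG cells exposed 48 h in serum-free induction medium to 8 concentrations (top 100 uM, half-log steps; 0.5% DMSO), duplicate. MYC mRNA measured by Fluidigm qRT-PCR, normalized to ACTB, GAPDH, POLR2A; bidirectional fit versus DMSO.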

[5] = read-out: matrix metalloproteinase-3 (MMP3), MMP3 (gene 4314); assay: LTEA_HepaRG_MMP3: Life Technologies and Expression Analysis (LTEA) Assay for matrix metalloproteinase-3 (MMP3) using HepaRG (AID 2283519)
Outline: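 HepaRG, human; 48 h dosing, 8 conc. (max 100 uM, half-log), duplicate, 0.5% DMSO. Readout: MMP3 transcript by Fluidigm TaqMan qRT-PCR, ACTB/GAPDH/POLR2A-normalised. Gain or loss fitted vs DMSO.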

[6] = read-out: Paternally Expressed 10 (PEG10), PEG10 (gene 23089); assay: LTEA_HepaRG_PEG10: Life Technologies and Expression Analysis (LTEA) Assay for Paternally Expressed 10 (PEG10) using HepaRG (AID 2283520);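 for AC50: PEG10 transcript by qRT-PCR normalised to ACTB GAPDH and POLR2A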
Outline: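 Chemicals tested on HepaRG cells for 48 h, highest concentration 100 uM. PEG10 expression assessed by qRT-PCR relative to DMSO control.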

[7] = read-out: Protein phosphatase 2A (PPP2R4), PTPA (gene 5524); assay: LTEA_HepaRG_PPP2R4: Life Technologies and Expression Analysis (LTEA) Assay for Protein phosphatase 2A (PPP2R4) using HepaRG (AID 2283522)
Outline: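 Gene-expression endpoint in HepaRG hepatic cells: 48 h treatment across eight half-log concentrations up to 100 uM in 0.5% DMSO. PPP2R4 mRNA by qRT-PCR, normalized to three endogenous control genes.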

[8] = read-out: Phosphatase and tensin (PTEN), PTEN (gene 5728); assay: LTEA_HepaRG_PTEN: Life Technologies and Expression Analysis (LTEA) Assay for Phosphatase and tensin (PTEN) using HepaRG (AID 2283523)
Outline: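 Read-out is PTEN transcript level by multiplexed TaqMan qRT-PCR after 48 h chemical treatment of human HepaRG cultures in serum-free induction medium. Concentrations spanned 100 uM downward in half-log steps, 0.5% DMSO throughout; activity fitted in both directions against vehicle.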

[9] = read-out: Pyruvate Dehydrogenase Kinase 4 (PDK4), PDK4 (gene 5166); assay: LTEA_HepaRG_PDK4: Life Technologies and Expression Analysis (LTEA) Assay for Pyruvate Dehydrogenase Kinase 4 (PDK4) using HepaRG (AID 2283525)
Outline: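 In this multiplexed human HepaRG expression assay, cells are treated 48 h with test chemicals across an eight-point range starting at 100 uM. PDK4 mRNA changes, normalized to ACTB/GAPDH/POLR2A, are fitted in both directions relative to vehicle.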

[10] = read-out: NAD(P)H dehydrogenase [quinone] 1 (NQO1), NQO1 (gene 1728); assay: LTEA_HepaRG_NQO1: Life Technologies and Expression Analysis (LTEA) Assay for NAD(P)H dehydrogenase [quinone] 1 (NQO1) using HepaRG (AID 2283526)
Outline: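 Human HepaRG hepatic cells received chemicals for 48 h in serum-free induction medium with 0.5% DMSO, up to 100 uM. Expression was assessed by TaqMan qRT-PCR against housekeeping controls and fitted bidirectionally against DMSO.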

[11] = read-out: Nuclear factor erythroid 2-related factor 2 (Homo sapiens) (UniProt Q16236); assay: LTEA_HepaRG_NFE2L2: Life Technologies and Expression Analysis (LTEA) Assay for Nuclear factor erythroid 2-related factor 2 (NFE2L2) Transcription Factor using HepaRG (AID 2283527);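 note: TaqMan qRT-PCR transcript level normalised to ACTB GAPDH and POLR2A housekeeping genes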
Outline: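 Transcript level of NFE2L2 is the read-out, measured by microfluidic TaqMan qRT-PCR and normalized to three housekeeping genes. Human HepaRG cultures received test chemical for 48 h at up to 100 uM in half-log steps. Gain or loss of signal is fitted relative to 0.5% DMSO.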

[12] = read-out: succinate dehydrogenase complex iron sulfur subunit B (SDHB), SDHB (gene 6390); assay: LTEA_HepaRG_SDHB: Life Technologies and Expression Analysis (LTEA) Assay for succinate dehydrogenase complex iron sulfur subunit B (SDHB) using HepaRG (AID 2283528)
Outline: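 Readout is SDHB transcript level by qRT-PCR, normalised to three housekeeping genes and fitted bidirectionally against 0.5% DMSO vehicle. Human HepaRG cells were treated for 48 h at up to 100 uM.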

[13] = read-out: Signal transducer and activator of transcription 3 (Homo sapiens) (UniProt P40763); assay: LTEA_HepaRG_STAT3: Life Technologies and Expression Analysis (LTEA) Assay for Signal transducer and activator of transcription (STAT3) using HepaRG (AID 2283529)
Outline: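 Read-out is STAT3 mRNA level by qRT-PCR, normalized to three housekeeping genes, in human HepaRG liver cells treated for 48 h. Concentrations ran from 100 uM downward in half-log steps; curves were fitted for gain or loss relative to 0.5% DMSO.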

[14] = read-out: solute carrier (SLCO1B1), SLCO1B1 (gene 10599); assay: LTEA_HepaRG_SLCO1B1: Life Technologies and Expression Analysis (LTEA) Assay for solute carrier (SLCO1B1) using HepaRG (AID 2283530)
Outline: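 Differentiated human HepaRG cells were exposed for 48 h in serum-free induction medium to eight half-log concentrations, top 100 uM, in 0.5% DMSO. SLCO1B1 mRNA was measured by qRT-PCR, normalized to ACTB, GAPDH and POLR2A, and fitted bidirectionally against DMSO.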

[15] = read-out: sulfotransferase 2A1 (SULT2A1), SULT2A1 (gene 6822); assay: LTEA_HepaRG_SULT2A1: Life Technologies and Expression Analysis (LTEA) Assay for sulfotransferase 2A1 (SULT2A1) using HepaRG (AID 2283531)
Outline: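 HepaRG human liver cells, 48 h exposure in serum-free induction medium to 8 half-log concentrations topping at 100 µM (0.5% DMSO), duplicate wells. SULT2A1 mRNA measured by TaqMan qRT-PCR, normalized to ACTB/GAPDH/POLR2A; bidirectional fit against DMSO.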

[16] = read-out: Transforming Growth Factor (TGFA), TGFA (gene 7039); assay: LTEA_HepaRG_TGFA: Life Technologies and Expression Analysis (LTEA) Assay for Transforming Growth Factor (TGFA) using HepaRG (AID 2283532)
Outline: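 HepaRG (human liver line), 48 h exposure, 8 conc. half-log down from 100 uM, 0.5% DMSO vehicle, duplicates; serum-free induction medium. TGFA mRNA by TaqMan qRT-PCR, ACTB/GAPDH/POLR2A normalization; gain/loss fit vs DMSO.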

[17] = read-out: Transforming Growth Factor (TGFB1), TGFB1 (gene 7040); assay: LTEA_HepaRG_TGFB1: Life Technologies and Expression Analysis (LTEA) Assay for Transforming Growth Factor (TGFB1) Transporter using HepaRG (AID 2283533)
Outline: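 Differentiated HepaRG cells exposed 48 hr in serum-free induction medium to eight half-log concentrations up to 100 uM (0.5% DMSO), duplicate; TGFB1 mRNA by TaqMan qRT-PCR normalised to ACTB, GAPDH, POLR2A; bidirectional fit against DMSO.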

[18] = read-out: Nuclear factor NF-kappa-B p105 subunit (Homo sapiens) (UniProt P19838); assay: LTEA_HepaRG_NFKB1: Life Technologies and Expression Analysis (LTEA) Assay for Nuclear Factor Kappa B Subunit 1 (NFKB1) using HepaRG (AID 2283521)
Outline: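 HepaRG, 48 h exposure; 8-pt half-log series from 100 uM in 0.5% DMSO; duplicates. Readout: NFKB1 mRNA by qRT-PCR (Fluidigm arrays), housekeeping-normalized. Gain/loss fit vs DMSO baseline.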

[19] = read-out: solute carrier (SLC22A1), SLC22A1 (gene 6580); assay: LTEA_HepaRG_SLC22A1: Life Technologies and Expression Analysis (LTEA) Assay for solute carrier (SLC22A1) using HepaRG (AID 2283524)
Outline: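 HepaRG (human liver line), 48 h dosing in serum-free induction medium; 8 conc., half-log down from 100 uM, 0.5% DMSO vehicle, duplicates. Endpoint: SLC22A1 mRNA, qRT-PCR, housekeeping-normalized; gain/loss fit vs DMSO.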

Measured: AC50

Chain of Nuclear factor NF-kappa-B p105 subunit (Homo sapiens) (P19838 whole entry, looked up): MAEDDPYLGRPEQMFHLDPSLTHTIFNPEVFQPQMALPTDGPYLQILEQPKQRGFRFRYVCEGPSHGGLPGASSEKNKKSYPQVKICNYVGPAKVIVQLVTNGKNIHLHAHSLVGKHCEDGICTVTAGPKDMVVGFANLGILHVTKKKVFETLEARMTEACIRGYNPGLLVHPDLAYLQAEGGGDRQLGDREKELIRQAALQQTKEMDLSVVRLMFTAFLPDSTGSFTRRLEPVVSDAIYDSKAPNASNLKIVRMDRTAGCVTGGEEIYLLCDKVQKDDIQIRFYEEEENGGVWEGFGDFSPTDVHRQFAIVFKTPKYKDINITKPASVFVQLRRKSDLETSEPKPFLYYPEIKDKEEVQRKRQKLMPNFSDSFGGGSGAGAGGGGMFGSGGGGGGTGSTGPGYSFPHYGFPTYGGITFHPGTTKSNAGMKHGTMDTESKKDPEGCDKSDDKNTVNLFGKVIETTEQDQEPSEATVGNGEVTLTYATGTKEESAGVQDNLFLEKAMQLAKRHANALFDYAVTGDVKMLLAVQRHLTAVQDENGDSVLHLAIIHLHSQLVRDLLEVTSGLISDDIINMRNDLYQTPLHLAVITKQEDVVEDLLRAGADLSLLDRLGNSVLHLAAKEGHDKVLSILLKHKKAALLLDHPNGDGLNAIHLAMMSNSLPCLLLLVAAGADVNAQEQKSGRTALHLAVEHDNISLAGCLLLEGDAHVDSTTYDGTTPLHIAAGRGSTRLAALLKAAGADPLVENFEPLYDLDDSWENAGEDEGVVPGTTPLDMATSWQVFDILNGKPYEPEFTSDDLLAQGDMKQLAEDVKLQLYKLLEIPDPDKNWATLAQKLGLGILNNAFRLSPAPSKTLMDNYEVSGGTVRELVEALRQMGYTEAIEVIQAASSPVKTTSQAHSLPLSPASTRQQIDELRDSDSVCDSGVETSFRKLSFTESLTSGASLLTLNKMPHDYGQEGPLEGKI
Chain of Nuclear factor erythroid 2-related factor 2 (Homo sapiens) (Q16236 whole entry, looked up): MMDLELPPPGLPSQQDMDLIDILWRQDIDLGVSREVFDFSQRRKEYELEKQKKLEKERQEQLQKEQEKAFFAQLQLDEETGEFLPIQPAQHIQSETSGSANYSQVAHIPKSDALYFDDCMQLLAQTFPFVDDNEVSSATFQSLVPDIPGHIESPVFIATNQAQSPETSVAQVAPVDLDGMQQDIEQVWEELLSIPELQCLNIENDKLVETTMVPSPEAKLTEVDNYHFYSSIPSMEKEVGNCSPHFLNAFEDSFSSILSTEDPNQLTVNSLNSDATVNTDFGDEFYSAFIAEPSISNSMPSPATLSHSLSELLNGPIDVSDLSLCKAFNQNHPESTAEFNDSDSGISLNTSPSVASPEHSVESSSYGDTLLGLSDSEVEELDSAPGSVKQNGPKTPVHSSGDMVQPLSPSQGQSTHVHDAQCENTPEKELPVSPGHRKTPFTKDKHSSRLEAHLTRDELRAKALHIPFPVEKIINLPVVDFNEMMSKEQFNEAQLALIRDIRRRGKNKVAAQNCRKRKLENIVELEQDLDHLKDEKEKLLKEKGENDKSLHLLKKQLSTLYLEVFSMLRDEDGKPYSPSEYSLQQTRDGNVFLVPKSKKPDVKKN
Chain of Signal transducer and activator of transcription 3 (Homo sapiens) (P40763 whole entry, looked up): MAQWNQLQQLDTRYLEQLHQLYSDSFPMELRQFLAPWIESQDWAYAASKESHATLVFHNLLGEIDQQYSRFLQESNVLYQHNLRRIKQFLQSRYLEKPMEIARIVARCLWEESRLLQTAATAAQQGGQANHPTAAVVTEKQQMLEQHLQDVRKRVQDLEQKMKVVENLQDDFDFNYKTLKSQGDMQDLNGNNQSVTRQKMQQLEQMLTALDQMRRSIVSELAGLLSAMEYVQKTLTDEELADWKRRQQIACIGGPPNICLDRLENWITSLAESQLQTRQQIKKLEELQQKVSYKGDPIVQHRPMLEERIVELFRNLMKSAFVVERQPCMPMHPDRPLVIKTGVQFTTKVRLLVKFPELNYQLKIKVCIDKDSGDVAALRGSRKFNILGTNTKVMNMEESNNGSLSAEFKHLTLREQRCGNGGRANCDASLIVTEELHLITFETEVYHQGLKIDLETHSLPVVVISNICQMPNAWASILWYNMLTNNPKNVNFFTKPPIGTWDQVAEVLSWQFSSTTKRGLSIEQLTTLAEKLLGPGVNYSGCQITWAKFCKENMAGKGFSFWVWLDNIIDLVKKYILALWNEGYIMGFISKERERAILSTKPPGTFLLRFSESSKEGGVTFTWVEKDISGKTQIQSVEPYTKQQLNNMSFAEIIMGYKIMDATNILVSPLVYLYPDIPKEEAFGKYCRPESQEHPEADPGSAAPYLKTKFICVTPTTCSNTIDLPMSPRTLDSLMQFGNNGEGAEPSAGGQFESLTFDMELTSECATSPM

C[C@]12C=CC(=O)C=C1CC[C@H]1[C@@H]3C[C@@H](O)[C@](O)(C(=O)CO)[C@@]3(C)C[C@H](O)[C@@]12F
inactive: [1] | [2] | [3] | [4] | MYC, MYC (gene 4609) | [5] | [6] | [7] | [8] | [9] | [10] | [11] | [12] | [13] | [14] | [15] | [16] | [17]

OCC(CO)(CO)CO
inactive: [1] | [2] | [4] | MYC, MYC (gene 4609) | [5] | [6] | [7] | [8] | [9] | [10] | [11] | [13] | [15] | [16] | [17]

CCCCCCCCN(C)C
inactive: [1] | [2] | [3] | [4] | MYC, MYC (gene 4609) | [5] | [6] | [7] | [8] | [9] | [10] | [11] | [12] | [13] | [15] | [16] | [17]

Cn1c(=O)c2[nH]cnc2n(C)c1=O
inactive: [1] | [2] | [4] | MYC, MYC (gene 4609) | [5] | [6] | [18] | [7] | [8] | [9] | [10] | [11] | [12] | [13] | [15] | [16] | [17]

O=C(NO)C1(NS(=O)(=O)c2ccc(Oc3ccc(F)cc3)cc2)CCOCC1
inactive: [1] | [3] | [4] | [5] | [18] | [7] | [8] | [10] | [11] | [12] | [13] | [14] | [15] | [16] | [17]
active: [2] 76.6 µM | MYC, MYC (gene 4609) 78.5 µM | [6] 68.4 µM | [9] 80 µM

CCCCCCCC/C=C\CCCCCCCC(=O)OC[C@@H](O)[C@H]1OC[C@H](O)[C@H]1O
inactive: [1] | [2] | [3] | [4] | MYC, MYC (gene 4609) | [5] | [6] | [18] | [7] | [8] | [19] | [9] | [10] | [11] | [12] | [13] | [14] | [15] | [16] | [17]

OCc1ccccc1
inactive: [2] | [3] | [4] | MYC, MYC (gene 4609) | [5] | [6] | [18] | [7] | [8] | [19] | [9] | [10] | [11] | [12] | [13] | [15] | [16] | [17]
